# Hits are enriched below; roughly 4.7% of the tested compounds scored in any of these assays.
# PfHsp90 yeast 2 = reduces growth (ATP signal) of yeast expressing P. falciparum Hsp90. inhibition, % at 9.4 µM. S. cerevisiae expressing PfHsp90, BacTiter-Glo ATP, 48 h; yeast lacking PDR1 and PDR3 efflux regulators. 0.32% of 310,000 active;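 active = every replicate shows inhibition above about 80%, whatever the replicate mean, limit read from the data; inconclusive = mean inhibition reaches the set limit but some replicate falls short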;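 note: 0% = DMSO neutral controls and 100% = 20 µM radicicol positive controls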
# tim10-1 inh = tim10-1 yeast growth inhibition. 2.2% of 330,000 active. S. cerevisiae tim10-1 ts strain growth, BacTiter-Glo, 24 h. AID 463190. inhibition, % at 20 µM;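 active = inhibition of at least 40%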;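 note: mutant grown at 25 °C; 0% = DMSO wells with yeast and 100% = wells holding no yeast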
# Calb FLC = C. albicans growth modulation with fluconazole; C. albicans CaCi-2 (fluconazole-resistant clinical isolate) + fluconazole, Alamar Blue growth, 48 h; growth inhibition, % (test concentration not listed); 0.57% of 300,000 active;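 active = growth inhibition above about 58% in most replicates, limit read from the data, passing the limit was not always enough; inconclusive = exactly half the replicates above a set limit; inactive = most replicates below a set limit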;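 note: all wells also contain fluconazole at 8 µg/ml as a sub-toxic cotreatment; 0% = median of DMSO wells and 100% = median of geldanamycin control wells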
# tim23-1 inh = inhibits growth of tim23-1 mutant yeast. S. cerevisiae tim23-1 growth, BacTiter-Glo luminescence, 24 h. inhibition, % at 20 µM. 1.3% of 330,000 active. AID 463212;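 active = growth inhibition of the mutant yeast at or above 50%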;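 note: temperature-sensitive mutant grown at 25 °C; plate controls were DMSO-treated mutant yeast for no effect and medium wells lacking yeast for full effect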
# SKKanGAS inh = SKKanGAS growth inhibition | inhibition, % at 7.5 µM | S. pyogenes SKKanGAS, kanamycin growth, BacTiter-Glo, 6 h | AID 1662 | 1.3% of 300,000 active;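 active = mean replicate score, as percent of positive control median, at least 50; inconclusive = mean below 50 but one replicate at or above 50; inactive = mean and every replicate below 50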;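 note: strain carries kanamycin resistance gene driven by streptokinase promoter and grows in 40 µg/ml kanamycin; loss of luminescence reflects streptokinase promoter inhibition or plain growth inhibition; 0% = median of DMSO wells and 100% = positive control at its reference dose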
# TIM10 inh = inhibits growth of TIM10 yeast strain; S. cerevisiae TIM10 strain growth, BacTiter-Glo luminescence, 24 h; inhibition, % at 10 µM; 1.4% of 330,000 active; AID 463195;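 active = inhibition of 40% or more at the single tested concentration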;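 note: wild-type TIM10 isogenic control strain grown at permissive 25 °C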
# tim10 confirm = confirmation of TIM10 yeast growth inhibitors | 63% of 4,600 active | inhibition, % at 10 µM | shares compounds with TIM10 inh | S. cerevisiae tim10 strain growth, BacTiter-Glo luminescence, 24 h;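 active = inhibition of yeast growth at or above a set limit in either of two replicates at 10 µM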;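 note: this counterscreen used the strain with wild-type TIM10; 0% = yeast with DMSO and 100% = medium wells lacking yeast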
# * hit, by the source's call; ? = inconclusive; . = no result given.
SMILES,PfHsp90 yeast 2,tim10-1 inh,Calb FLC,tim23-1 inh,SKKanGAS inh,TIM10 inh,tim10 confirm
O=C1CC(c2ccccc2)=Nc2ccccc2N1Cc1ccccc1,-1,31,-1,19,3,40*,23
Cc1ccc(N2CC(C(=O)N3CCN(c4ccccn4)CC3)CC2=O)cc1 (stereo not drawn),8,.,.,.,.,.,.
CCN(CC)S(=O)(=O)c1ccc(/C=C/C(=O)Nc2cccc(F)c2)cc1,-4,39,2,28,5,59*,-13
COc1ccccc1CNC(=S)Nc1ccc(S(N)(=O)=O)cc1,7,11,2,-1,-3,3,.
N#Cc1ccc(COC(=O)CC(NC(N)=O)c2ccc(Cl)cc2)cc1 (stereo not drawn),-11,9,2,21,-4,-2,.
CCCCCCc1c(C)c2ccc(OCC(=O)N[C@@H](Cc3ccccc3)C(=O)O)cc2oc1=O,-3,27,9,19,35,-3,.
Cn1ccnc1C(=O)c1cc(SCC(=O)NC2CC2)nc2ccccc12,-14,13,6,8,2,-25,.
Cc1cc(C)nc(N/N=C/c2ccc(Cl)cc2)n1,-22,-5,0,-19,-2,11,.
CCOC(=O)c1c(SC)[nH]c2c(Cl)cccc2c1=O,-3,-5,3,11,-3,-8,.
Cc1cc(C)cc(NC(=O)CCC(=O)Nc2nnc(C(C)C)s2)c1,15,-11,7,5,1,3,.
Cc1ccccc1CN1CCCOCCS1(=O)=O,-12,-5,-7,9,1,6,.
C[C@@H]1CN(C(=O)c2nc3ccc(Cl)cn3c2CN2CCc3sccc3C2)C[C@H](C)O1,7,16,-14,28,3,14,.
CCN1C(=O)C(CC(=O)Nc2ccc(OC)cc2)N(CCc2ccc(F)cc2)C1=S (stereo not drawn),12,38,7,42,12,42*,26
CCOC(=O)c1cn(Cc2ccc(Br)cc2)nn1,.,25,-5,16,-5,6,.
COC(=O)C1=C(C(=O)OC)C(C(=O)OC)C(C(=O)OC)C(C(=O)OC)(C(=O)OC)C(C(=O)OC)=C1C(=O)OC (stereo not drawn),27,.,.,.,.,.,.
Nc1ncn(C23CC4CC(CC(C4)C2)C3)n1,8,12,7,13,2,11,.
Cc1ccc(C(=O)N2CC3(C(C)C)CN(C(=O)c4ccc(C)cc4)CC(C(C)C)(C2)C3=O)cc1,-9,38,-1,20,3,44*,5
C[C@@]12C(=O)Nc3ccccc3C(=O)N1[C@H]1c3cc(Cl)ccc3OC[C@@H]1[C@@H]2c1ccccc1,-36,22,.,45,.,22,.
Cc1c(C)c2ccc(OC(C)C(=O)N3C[C@H]4C[C@@H](C3)c3cccc(=O)n3C4)c(C)c2oc1=O (stereo partly drawn),23,-13,-2,-4,-2,59*,-7
N#Cc1cc(C#N)c(N2CCN(c3cccc(Cl)n3)CC2)nc1N,-5,12,?,38,7,41*,18
Cc1nc2oc3c(NCc4ccccc4)ncnc3c2c2c1COC(C)(C)C2,13,37,0,40,5,41*,25
CCCn1c2c(c(O)c(C(=O)Nc3ncccc3C)c1=O)CCCC2,0,25,8,49,-1,45*,8
CCN1C(=O)C2CCCCN2c2ccc(C(=O)NCCOC)cc21 (stereo not drawn),-5,-6,-1,6,-5,5,.
O=C(NCC(c1ccco1)N1CCCC1)c1cc(S(=O)(=O)N2CCOCC2)ccc1Cl (stereo not drawn),1,-2,.,-4,.,-2,.
Cc1ccc(S(=O)(=O)N2CCN(Cc3ccco3)CC2)c(C)c1,-13,12,-5,13,1,4,.
SMILES,PfHsp90 yeast 2,tim10-1 inh,Calb FLC,tim23-1 inh,SKKanGAS inh,TIM10 inh,tim10 confirm
CN(CC(=O)NCC(=O)Nc1ccc(F)cc1)C1CCS(=O)(=O)C1 (stereo not drawn),.,-17,.,-12,.,-2,.
CC12CCC(C(=O)NCCCN3CCOCC3)(OC1=O)C2(C)C (stereo not drawn),-40,4,-13,3,4,-1,.
COc1ccc(-c2csc(NC(=O)CS(=O)(=O)c3ccc(F)cc3)n2)cc1OC,3,-3,-2,14,29,-4,.
Cc1ccc(-c2nnc(N3CCN(C(=O)COc4ccccc4)CC3)c3ccccc23)cc1,-38,15,14,23,14,7,.
Cc1cc(C)c(S(=O)(=O)N2CCC(C(=O)NCc3ccc(Cl)cc3Cl)CC2)c(C)c1,127*,29,-1,30,13,56*,51*
CNC(=O)c1ccc(Nc2nc(-c3ccccc3)nc3ccccc23)cc1,-8,30,-1,30,-7,40*,28
COc1ccc(C(C(=O)NC2CCCC2)N(Cc2cccnc2)C(=O)Cc2cccs2)c(OC)c1 (stereo not drawn),21,-12,18,-3,-2,11,.
Cc1ccc(C)c(NC(=O)c2ccccc2C(=O)c2ccccc2)c1,.,23,-2,34,8,41*,29
Fc1cccc(/C=N/n2c(C3CCCCC3)n[nH]c2=S)c1,-21,26,-3,26,5,44*,37*
CCCCCCC(=O)NNC(=O)c1c(O)c2ccccc2n(CCC)c1=O,.,3,-6,4,92*,46*,-12
CCOCCCNC(=O)Cn1cnc2c(cnn2-c2ccc(OC)cc2)c1=O,21,-14,6,-3,-5,50*,-6
O=C(N/N=C/c1sc2ccccc2c1O)c1ccccc1,100*,34,21,45,90*,40*,7
CCc1ccc(C(=O)C(C)OC(=O)c2nc3nc(C)cc(C)n3n2)cc1 (stereo not drawn),18,-16,-8,-13,6,-2,.
CC(=O)Nc1ccc(NC(=O)C(C)OC(=O)C2(c3ccccc3F)CCCC2)cc1 (stereo not drawn),2,13,.,22,.,5,.
CCOc1ccc(OCCC(=O)N(CC(C)C)c2c(N)n(Cc3ccccc3)c(=O)[nH]c2=O)cc1,21,.,.,.,.,.,.
O=C(/C=C/c1ccccc1)Nc1ccc(S(=O)(=O)N2CCOCC2)cc1,4,40,8,33,2,46*,44*
CCOc1ccc(C(=O)NCC(=O)OCc2nnc(-c3ccccc3)o2)cc1OCC,0,-10,.,1,.,50*,-15
COc1ccc2cc3cc(C(=O)NCCc4ccc(OC)c(OC)c4)oc3nc2c1,-5,0,5,28,14,55*,-3
Cc1ccc(C(=O)Nc2ccccc2C(=O)N2CC3(C)CC2CC(C)(C)C3)cc1 (stereo not drawn),-92,33,7,31,-1,44*,24
CC(C)(C)c1ccc(OCC(O)CN2CCOCC2)cc1 (stereo not drawn),-16,4,-12,-4,-6,48*,8
O=C(Nc1ccc2c(c1)nc1n2CCN(C2CCCCC2)C1)c1ccco1,-4,.,.,.,.,.,.
O=C(Oc1cc2oc(=O)c3c(c2cc1Cl)CCCC3)c1ccco1,-6,37,5,13,0,51*,32*

# Screening results: PubChem BioAssay, several laboratories
